Data from PubChem BioAssay AID651711 (Broad Institute, 2012).
Where “and” joins values, the source holds several entries; their conditions need not be identical. Equal values may be shown once. Among all 350,000 compounds or so, about 180 (0.051%) were called active. This is one part of a sample in which actives are shown more often than they occur.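 The calls were made as follows: active = mean replicate inhibition above about 25%, with every replicate also reaching it (limit read from the data, passing the limit was not always enough); inconclusive = only one of those two criteria met; inactive = neither criterion met.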

Each molecule was assayed against Protein disulfide-isomerase A6 (Homo sapiens) (UniProt Q15084) (assay: ERp5 (PDIA6) reductase activity blockers – biochemical, turbidity, absorbance 650 nm, single point, primary screen (AID 651711)). Conditions: ERp5 insulin aggregation, 90 min, at 9.99 µM, hits give high values.
Protein disulfide-isomerase A6 (Homo sapiens), sequence (Q15084 whole entry, looked up): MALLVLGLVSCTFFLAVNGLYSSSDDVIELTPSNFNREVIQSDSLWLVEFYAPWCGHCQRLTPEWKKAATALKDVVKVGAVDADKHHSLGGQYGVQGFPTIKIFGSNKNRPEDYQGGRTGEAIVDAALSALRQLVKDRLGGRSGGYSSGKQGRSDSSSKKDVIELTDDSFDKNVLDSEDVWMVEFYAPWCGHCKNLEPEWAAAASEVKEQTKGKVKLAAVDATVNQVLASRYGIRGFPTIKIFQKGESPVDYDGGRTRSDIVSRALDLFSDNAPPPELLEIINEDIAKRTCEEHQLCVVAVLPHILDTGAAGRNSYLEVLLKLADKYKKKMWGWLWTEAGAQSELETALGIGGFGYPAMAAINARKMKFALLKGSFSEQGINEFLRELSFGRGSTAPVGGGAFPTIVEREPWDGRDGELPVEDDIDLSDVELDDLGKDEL
For `C[C@H]1CN([C@@H](C)CO)C(=O)c2cc(Br)cnc2O[C@@H]1CN(C)C(=O)c1ccccc1`, the inhibition was -13% (inactive).
In the case of `C[C@@H]1CN([C@H](C)CO)C(=O)Cc2cc(NC(=O)Nc3cccc4ccccc34)ccc2O[C@@H]1CN(C)Cc1ccc(C(F)(F)F)cc1`, the inhibition is reported as 60% (active).
For `O=C(NC1CCC1)[C@H]1[C@H](CO)[C@H]2Cn3c(ccc(-c4ccccc4)c3=O)[C@@H]1N2Cc1cocn1`, the inhibition was -0.224% (inactive).
With `CC=Cc1ccc2n(c1=O)C[C@H]1[C@H](CO)[C@@H](C(=O)NCC3CC3)N(Cc3nccs3)[C@@H]21` (mixture of isomers) the inhibition was -2.63% (inactive).
`CCC(=O)N(C)C[C@H]1[C@H](c2ccc(-c3ccccc3F)cc2)[C@@H](CO)N1C(C)=O` was tested, and the inhibition was -0.23% (inactive).
In the case of `CCCNC(=O)N1[C@@H]2CNC[C@H]1C2c1ccc(-c2cccc(C)c2)cc1` (some centres undefined), the inhibition is reported as 2.37% (inactive) and -1.56% (inactive).
In the case of `C[C@H](CO)N1C[C@H](C)[C@H](CN(C)C)Oc2cc(C#Cc3ccccc3F)ccc2S1(=O)=O`, the inhibition is reported as 11.3% (inactive).
In the case of `C/C=C/c1ccc([C@H]2[C@@H](CO)N(C(=O)C3CC3)[C@@H]2CNC(=O)NC(C)C)cc1`, the inhibition is reported as -0.982% (inactive).
In the case of `CCCNC(=O)C[C@H]1C[C@H]2c3cc(NC(=O)COC)ccc3O[C@H]2[C@H](CO)O1`, the inhibition is reported as 2.76% (inactive).
For `CCNC(=O)C[C@@H]1CC[C@@H]2[C@@H](COc3ccc(NC(C)=O)cc3C(=O)N2C)O1`, the inhibition was -7.17% (inactive).
`O=C(N[C@@H]1CC[C@@H](CCn2cc(-c3ccccn3)nn2)O[C@@H]1CO)c1ccccc1` was tested, and the inhibition was -2.15% (inactive).
With `C[C@@H]1CN([C@H](C)CO)C(=O)c2cc(C#CCC3CCCC3)cnc2O[C@H]1CN(C)C(=O)c1cnccn1` the inhibition was -0.111% (inactive).
For `CN(C)C(=O)[C@@H]1[C@@H](CO)[C@@H]2Cn3c(ccc(-c4ccncc4)c3=O)[C@H]1N2C(=O)NC1CCCC1`, the inhibition was -2.64% (inactive).
For `COCC#Cc1cnc2c(c1)C(=O)N([C@H](C)CO)C[C@H](C)[C@H](CN(C)C(=O)CCN1CCCCC1)O2`, the inhibition was -2% (inactive).
`COc1ccc(CCN2C(=O)[C@@]3(Cc4ccccc42)c2ccccc2C(=O)N(Cc2ccccc2C(F)(F)F)[C@H]3c2ccc(CO)cc2)cc1` was tested, and the inhibition was 4.71% (inactive).
With `COc1ccc2c3c([nH]c2c1)[C@@H](CO)N(Cc1ccccc1F)CC31CN(C(=O)C2CC2)C1` the inhibition was 5.63% (inactive).
`C[C@@H]1CCCCO[C@H](CN(C)Cc2ccc(Cl)c(Cl)c2)[C@@H](C)CN([C@H](C)CO)C(=O)c2cc(NS(=O)(=O)c3cn(C)cn3)ccc2O1` was tested, and the inhibition was 1.36% (inactive).
In the case of `O=C(C[C@H]1CC[C@H]2[C@@H](COC[C@@H](O)CN2CC2CCCC2)O1)NCC1CC1`, the inhibition is reported as 5.23% (inactive).
In the case of `CO[C@H]1CN(C)C(=O)c2ccc(NC(=O)CC(F)(F)F)cc2OC[C@H](C)N(C(=O)C2CC2)C[C@H]1C`, the inhibition is reported as 3.96% (inactive).
`CCC(=O)Nc1ccc2c(c1)OC[C@H](C)N(C(=O)c1ccccc1F)C[C@@H](C)[C@H](OC)CN(C)C2=O` was tested, and the inhibition was 12.1% (inactive).
For `O=C(c1cnccn1)N1CC2(C1)[C@H](c1ccccc1)[C@H](CO)N2C(=O)c1ccccc1`, the inhibition was 4.61% (inactive).
For `O=C(Nc1ccccc1)N1CC(=O)N2[C@@H](CO)[C@H](c3ccc(C#CC4CCCC4)cc3)[C@@H]2C1`, the inhibition was 1.6% (inactive).
`O=C(C[C@H]1C=C[C@@H](NC(=O)c2ccc(F)cc2)[C@@H](CO)O1)NCCc1ccncc1` was tested, and the inhibition was -1.66% (inactive).
With `CC(C)NC(=O)N(C)C[C@H]1Oc2c(NC(=O)Nc3ccc(F)cc3)cccc2C(=O)N([C@@H](C)CO)C[C@@H]1C` the inhibition was 0.87% (inactive).
For `COCCNC(=O)c1ccccc1NS(=O)(=O)c1ccc(C)c([N+](=O)[O-])c1`, the inhibition was 32.3% (active).
With `COCC(=O)N[C@@H]1C[C@@H]2O[C@@H](CO)CC[C@@H]2O[C@@H]1CCc1ccc(-c2ccccc2)cc1` the inhibition was -0.551% (inactive).
With `Cc1nc(NC(=O)C(C)(C)C)sc1[N+](=O)[O-]` the inhibition was 0.0535% (inactive).
`O=C(CC1CC1)N1[C@@H](CO)[C@@H](c2ccccc2)C12CN(S(=O)(=O)c1ccccc1)C2` was tested, and the inhibition was 7.09% (inactive).
With `C[C@@H]1CN([C@@H](C)CO)C(=O)c2cc(NC(=O)CCCN(C)C)ccc2O[C@@H](C)CCCCO[C@@H]1CN(C)S(=O)(=O)c1ccc(Cl)cc1` the inhibition was 0.282% (inactive).
`COc1cccc(C(=O)OCC(=O)c2[nH]c(C)c(C(C)=O)c2C)c1` was tested, and the inhibition was 27.2% (active).
With `Cc1ccc(S(=O)(=O)NCC[C@@H]2CC[C@H](NC(=O)CC3CC3)[C@H](CO)O2)cc1` the inhibition was -0.231% (inactive).
With `CCCNC(=O)N(C)C[C@H]1Oc2cc(C#C[C@@H](C)O)ccc2S(=O)(=O)N([C@H](C)CO)C[C@H]1C` the inhibition was -12.1% (inactive).
In the case of `CCC(=O)N(C)C[C@@H]1Oc2cc(-c3ccc(OC)cc3)ccc2S(=O)(=O)N([C@@H](C)CO)C[C@H]1C`, the inhibition is reported as 0.0355% (inactive).
In the case of `CCC(=O)N(C)C[C@@H]1Oc2cc(C#C[C@H](C)O)ccc2S(=O)(=O)N([C@@H](C)CO)C[C@H]1C`, the inhibition is reported as -0.347% (inactive).
With `C[C@@H]1CN([C@@H](C)CO)C(=O)Cc2cc(NC(=O)Cc3cn(C)c4ccccc34)ccc2O[C@H]1CN(C)C(=O)NC1CCCCC1` the inhibition was 5.6% (inactive).
In the case of `COCC(=O)Nc1ccc2c(c1)[C@@H]1C[C@H](CC(=O)NCc3ccc(-c4ccccc4)cc3)O[C@H](CO)[C@@H]1O2`, the inhibition is reported as -0.847% (inactive).
In the case of `Cc1ccc(S(=O)(=O)N(C)C[C@@H]2Oc3ccc(NC(=O)c4ccncc4)cc3CC(=O)N([C@H](C)CO)C[C@H]2C)cc1`, the inhibition is reported as -4.73% (inactive).
In the case of `CCCNC(=O)N1C[C@H](C)[C@@H](OC)CN(C)C(=O)c2ccc(NC(=O)CC)cc2OC[C@@H]1C`, the inhibition is reported as 7.86% (inactive).
With `O=C(C[C@H]1CC[C@@H]2[C@H](COC[C@H](O)CN2Cc2ccccc2F)O1)NC1CCC1` the inhibition was -3.28% (inactive).
For `CCOC(=O)c1c(C)[nH]c(C(=O)OCC(=O)c2ccc(OC)cc2OC)c1C`, the inhibition was -4.48% (inactive).
`CC(C)NC(=O)N1[C@H](CNC(=O)CN(C)C)[C@@H](c2ccccc2)[C@@H]1CO` was tested, and the inhibition was 6.83% (inactive).
For `C[C@@H]1CN([C@@H](C)CO)S(=O)(=O)c2ccc(C#CC(C)(C)O)cc2O[C@H]1CN(C)C(=O)CN(C)C`, the inhibition was -0.244% (inactive).
In the case of `COc1ccc(C#Cc2cccc(-c3nc(C(=O)O)cc4c3[C@@H](CCO)N(S(=O)C(C)(C)C)C4)c2)cc1OC` (some centres undefined), the inhibition is reported as -1.96% (inactive).
`COc1ccc2c3c(n(C)c2c1)[C@H](CO)N(Cc1ccc(F)cc1)CC31CCN(C)CC1` was tested, and the inhibition was -1.69% (inactive).
In the case of `C[C@H](CO)N1C[C@H](C)[C@@H](CN(C)CC2CC2)OCCCC[C@H](C)Oc2ccc(NC(=O)Nc3ccccc3)cc2C1=O`, the inhibition is reported as 2.55% (inactive).
`C[C@@H]1CN([C@H](C)CO)C(=O)Cc2cc(NC(=O)Cc3cn(C)c4ccccc34)ccc2O[C@@H]1CN(C)Cc1ccc(C(F)(F)F)cc1` was tested, and the inhibition was -1.92% (inactive).
In the case of `COc1ccc2c3c(n(C)c2c1)[C@@H](CO)N(CC1CC1)CC31CN(C(=O)c2cccc(F)c2)C1`, the inhibition is reported as -2.91% (inactive).
In the case of `COC(=O)[C@@H]1[C@@H](CO)[C@@H]2Cn3c(ccc(-c4ccc(OC)cc4)c3=O)[C@@H]2N1S(C)(=O)=O`, the inhibition is reported as 4.09% (inactive).
`Cc1ccccc1C(=O)N[C@H](C(=O)N1CCC[C@H]1C(=O)NCc1ccccc1)C(C)C` was tested, and the inhibition was 5.11% (inactive).
For `CCS(=O)(=O)N1[C@H](CO)[C@@H](c2ccc(C#CC(C)C)cc2)[C@@H]1C#N`, the inhibition was 0.717% (inactive).
In the case of `COCC#Cc1ccc([C@@H]2[C@@H](CO)N3C(=O)CN(C(=O)C4CCCC4)C[C@@H]23)cc1`, the inhibition is reported as 0.681% (inactive).
With `COc1ccc(S(=O)(=O)N(C)C[C@H]2Oc3ccc(NC(=O)C4CC4)cc3CC(=O)N([C@@H](C)CO)C[C@@H]2C)cc1` the inhibition was 2.88% (inactive).
In the case of `O=C1CN(Cc2ccc(F)cc2)C[C@H]2[C@@H](c3ccc(Br)cc3)[C@H](CO)N12`, the inhibition is reported as 4.49% (inactive).
With `C[C@@H]1CCCCO[C@H](CN(C)S(=O)(=O)c2ccc(Cl)cc2)[C@@H](C)CN([C@H](C)CO)C(=O)c2cc(NC(=O)Nc3ccc4c(c3)OCO4)ccc2O1` the inhibition was 0.772% (inactive).
In the case of `C[C@@H](NC(=O)C[C@@H]1C=C[C@@H](NC(=O)CN2CCOCC2)[C@H](CO)O1)c1ccccc1`, the inhibition is reported as 10.6% (inactive).
For `O=C(N[C@@H]1CC[C@@H](CC(=O)N2CCc3ccccc3C2)O[C@H]1CO)C1CCC1`, the inhibition was -0.402% (inactive).
With `CO[C@@H]1CC[C@@H]2CCOc3c(C#N)cccc3C(=O)N(C)C[C@@H](OC)[C@@H](C)C(=O)N(C)C[C@H]1O2` the inhibition was 0.649% (inactive).
`CCCN1C[C@H](C)[C@@H](OC)CN(C)C(=O)c2ccc(NC(=O)C3CCOCC3)cc2OC[C@@H]1C` was tested, and the inhibition was 0.943% (inactive).
For `O=S(=O)(c1ccccc1)N1CCCCN2[C@@H](CO)[C@H](c3ccc(C#Cc4cccnc4)cc3)[C@@H]2C1`, the inhibition was -0.401% (inactive).
`CO[C@H]1CN(C)C(=O)c2cc(NC(=O)C3CCC3)ccc2OC[C@H](C)N(CC2CCCCC2)C[C@@H]1C` was tested, and the inhibition was -3.58% (inactive).
`COc1ccc(S(=O)(=O)Nc2ccc3c(c2)C(=O)N([C@@H](C)CO)C[C@H](C)[C@H](CN(C)Cc2ccc(C(=O)O)cc2)O3)cc1` was tested, and the inhibition was 4.86% (inactive).
In the case of `COCC(=O)N[C@@H]1C=C[C@@H](CC(=O)N2CCCCC2)O[C@@H]1CO`, the inhibition is reported as -2.02% (inactive).
For `C[C@H]1CN([C@@H](C)CO)C(=O)Cc2cc(NC(=O)Nc3ccc(C(F)(F)F)cc3)ccc2O[C@@H]1CN(C)S(=O)(=O)c1ccc(Cl)cc1`, the inhibition was 0.316% (inactive).
`C[C@H](CO)N1C[C@H](C)[C@H](CN(C)Cc2ccc(Oc3ccccc3)cc2)Oc2c(NC(=O)CCCCCC(=O)Nc3ccccc3N)cccc2C1=O` was tested, and the inhibition was 1.76% (inactive).
